Rows were chosen to be rich in hits. Some 21% of all compounds tested hit in one or more screens of this group.
Shiga toxin inh: A qHTS for Small Molecule Inhibitors of Shiga Toxin | Vero cells, Shiga toxin protein synthesis inhibition reporter | inhibition, % at 38.7 µM | 9.2% of 290,000 active; in the data active = inhibition mostly above about 28%, no sharp cut-off; inactive = mostly below about 43%; also: 0% is about no effect
Cycloheximide cs: Cycloheximide Counterscreen for Small Molecule Inhibitors of Shiga Toxin; AID 2314, 2010; 12% of 300,000 active; cell reporter, cycloheximide protein synthesis inhibition counterscreen; max response, %; in the data active = max response mostly above about 13%, no sharp cut-off; inactive = mostly below about 14%; also: read at 38.3 µM for the half of the compounds with a filed dose; 0% is about no effect
Pf growth 48h: Primary qHTS for delayed death inhibitors of the malarial parasite plastid, 48 hour incubation | Potency, µM (top dose mostly 28.7 µM), for the others: at the top dose activity change, negative = inhibition, actives largely listed as inhibitors | 5.9% of 310,000 active | AID 504832, 2011 | P. falciparum luciferase growth in erythrocytes, 48 h; also: potency is read from the fitted curve at half-maximal effect; % is scaled to controls: 0 for no effect and ±100 for the full control effect
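In quantitative HTS format, infected erythrocytes bearing luciferase-reporter parasites were treated for a single generation at 37 C. Luminescence after adding detection reagent served as the growth measure.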
Pf growth 96h: Primary qHTS for delayed death inhibitors of the malarial parasite plastid, 96 hour incubation | P. falciparum luciferase reporter growth, 96 h | Potency, µM (doses to about 28.7 µM), for the others: at the highest dose activity change, negative = inhibition, actives largely listed as inhibitors | 6.9% of 320,000 active | AID 504834, 2011; also: potency is read from the fitted curve at half-maximal effect; % is scaled to controls: 0 for no effect and ±100 for the full control effect
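Compounds incubated with erythrocytes infected by luciferase-expressing P. falciparum (2% hematocrit, 0.05% parasitemia final) for 96 hours, 37 C in 5% CO2. Growth inhibition scored as decreased luciferase luminescence.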
NS1 function inh: qHTS Assay for Inhibitors of Influenza NS1 Protein Function; 0.4% of 270,000 active; Potency, µM (series often up to 46.1 µM), for inactives: at the top dose activity, positive = more growth; calls by dose curve; also: potency is read from the fitted curve at half-maximal effect; actives are rising curves; nearly all actives have a fitted effect of over 50% in size
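Growth recovery, yeast-based: influenza A NS1 expressed in S. cerevisiae causes slow growth, and suppressors are detected by OD600. The parent strain without NS1 is used as positive control.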
SARS PLP yeast: qHTS of Yeast-based Assay for SARS-CoV PLP; S. cerevisiae expressing SARS-CoV PLpro, growth rescue; Potency, µM (titrated, usually from 32.9 µM), without a hit: top-dose activity, positive = growth rescue, most hits filed as activators; 0.19% of 330,000 active; AID 485353, 2010; calls by dose curve; also: potency is read from the fitted curve at half-maximal effect; 0% is about no effect; nearly all actives have a fitted effect of over 55% in size
* = called active by the depositor; i = inactive; ? = inconclusive; . = no result given; [ ] = another dose, or the depositor's remark. Unless noted, calls follow the shape of the dose curve; as a rule, active = well fitted inhibition curve with a large enough effect; inconclusive = small, poorly fitted or top-dose-only effect, or another doubt; inactive = no such curve, though single readings can be large or run the other way.

SMILES | Shiga toxin inh | Cycloheximide cs | Pf growth 48h | Pf growth 96h | NS1 function inh | SARS PLP yeast
O=C(N/N=C/C=C/c1ccco1)c1cccnc1 | -8 | -3 | 6% | . | 12% | -13%
CCCN1CNC(=S)N(c2ccc(C(=O)OCC)cc2)C1 | -5 | -1 | 18% | i | 7% | 5%
O=C(CN1CCN(C(=O)c2cccc(S(=O)(=O)N3CCCC3)c2)CC1)Nc1ccccc1Cl | . | . | 10µM* | ? | . | 1%
COc1ccc(-n2c(=S)[nH]c3cc(C(=O)N4CCN(c5ccccc5)CC4)ccc3c2=O)cc1 | -6 | -5 | -9% | 2.1µM* | 11% | 13%
NCC(=O)N[C@@H](CCCN=C(N)N)C(=O)NCC(=O)N[C@@H](CC(=O)O)C(=O)N[C@@H](CO)C(=O)O | 16 | -4 | . | . | . | .
CCOc1ccc(NC(=O)c2nn(C)cc2Br)cc1 | 43 | 15* | 100% | ? | -14% | -6%
COc1ccccc1NC(=O)Nc1nc(CC(=O)Nc2cccc(F)c2)cs1 | . | . | 4.1µM* | 2.1µM* | . | 0%
O=C(Cn1cc(C(=O)C2CC2)c2ccccc21)NC1CCCC1 | -6 | 16 | 10% | 0% | 2% | -3%
CC(NC(=O)CCSCc1ccccc1F)c1ccccc1 (stereo not drawn) | 65* | 58* | 16% | ? | -4% | 2%
Cn1c(N)c(C(=O)c2ccc(C#N)cc2)c(=O)n(C)c1=O | -11 | -8 | 13% | -16% | 2% | 7%
Cn1c(CNC(=O)c2ccco2)nnc1SCC(=O)Nc1ccc(Cl)cc1 | . | . | -13% | ? | . | 7%
CCOc1cc(NC(=O)c2cnccn2)c(OCC)cc1NC(=O)c1cccc(F)c1 | -17 | -1 | 13% | 5% | 5% | 0%
CCN(c1ccccc1C(=O)O)S(=O)(=O)c1cccc2nsnc12 | -3 | -1 | 27% | 5% | 5% | 0%
CCc1sc(C(=O)Nc2cccnc2)cc1Br | 47* | 30* | ? | -5% | -70% | -13%
CCOC(=O)[C@H]1[C@H]2COc3ccc(Cl)cc3[C@@H]2N2C(=O)CN(Cc3ccc(Cl)cc3)C(=O)[C@@]12C | . | . | 15µM* | ? | . | -5%
Cc1ccc(C)c(N(Cc2cc3ccc(C)cc3[nH]c2=O)C(=O)c2ccco2)c1 | -2 | -2 | ? | 7.4µM* | -2% | 0%
N#C/C(=C/c1ccc(N2CCCCCC2)o1)c1ccc(Cl)cc1 | 22 | 26 | . | . | -120% | -27%
Cc1ccc(-n2c(-c3ccccc3)n[nH]c2=S)cc1 | -11 | -2 | 27% | -19% | -4% | -6%
CN1CCN(C(=O)CNC(=O)c2cccs2)CC1 | . | . | . | . | . | 2%
CSc1ccccc1OCc1cc(C(=O)NCc2ccc(C)s2)no1 | 41* | 23* | -9% | -19% | -7% | -1%
Clc1cccc(C[n+]2cc(-c3ccccc3)n3c2CCC3)c1 | 17 | 9 | 2.1µM* | 0.19µM* | 8% | 17%
O=[N+]([O-])c1cc(/C=N\O)ccc1Oc1ccc(F)cc1 | 27 | 27* | 14% | -6% | -10% | -3%
CC(=O)Nc1ccc(NC(=O)CCCc2ccccc2)cc1 | 24 | 31* | -14% | 22% | 10% | 8%
Cc1ccc(-c2cc(NC(=O)c3ccccc3[N+](=O)[O-])n[nH]2)cc1 | 68* | 13* | 0% | ? | 20% | -7%
CC(=O)Nc1ccc(-c2nnn(CC(=O)c3ccccc3)n2)cc1Cl | 14 | -2 | ? | ? | -3% | -4%
SMILES | Shiga toxin inh | Cycloheximide cs | Pf growth 48h | Pf growth 96h | NS1 function inh | SARS PLP yeast
Cc1[nH]c2ccccc2c1C(=O)C(=O)N1CCN(c2cccc(Cl)c2)CC1 | -8 | -2 | 14% | ? | -87% | -7%
Cc1ccc(N(Cc2ccccc2)C(=O)c2cccc(S(=O)(=O)N3CC(C)OC(C)C3)c2)cc1 (stereo not drawn) | . | . | 10µM* | ? | . | 4%
Cc1ccc(Oc2ccc(Cl)cc2NC(=O)c2ccc(F)cc2F)cc1 | -2 | -3 | 5.2µM* | 10µM* | 5% | -1%
N#Cc1ccc(OC(=O)c2ccc(N=C(N)N)cc2)cc1 | . | . | . | . | 0% | .
CC(=O)Nc1ccc(S(=O)(=O)N2CCc3c(Cl)cccc3C2)cc1 | -9 | -4 | . | 15µM* | -9% | ?
COc1ccc(C2(C(=O)Nc3ccc(S(=O)(=O)Nc4nc(C)cc(C)n4)cc3)CCCC2)cc1OC | -19 | 0 | -16% | 146% | 3% | -2%
Fc1ccc(-c2nn3c(C4COc5ccccc5O4)nnc3s2)cc1 (stereo not drawn) | 6 | -2 | 12% | ? | -96% | ?
CCOC(=O)c1ccc(Oc2ccc(C(F)(F)F)cn2)cc1 | 61 | 29* | 3% | 63% | . | 2%
Cc1cc(C)c(NC(=O)CN(C)C(=O)CNC(=O)c2cccs2)c(C)c1 | . | . | 1% | -22% | . | -9%
CCN1CCN(S(=O)(=O)Cc2ccccc2Cl)CC1 | 2 | -3 | 11% | ? | 5% | 4%
O=C(NCc1ccco1)/C(=C/c1ccc([N+](=O)[O-])cc1)NC(=O)c1ccco1 | -3 | -4 | 34% | ? | 2% | -2%
COc1ccc(C(=O)Nc2cc(C)on2)cc1S(=O)(=O)N1CC(c2ccccc2)CC1=O (stereo not drawn) | -2 | 4 | ? | 73% | . | -5%
C[C@@H](C(=O)NCC1CC1)[C@@H]1C[C@@]1(C)[C@@H](NC(=O)OCc1ccccc1)c1ccccc1 | 16 | 3 | 4.1µM* | 4.1µM* | -8% | 4%
O=C(CNC(=O)c1ccco1)OCc1c(F)cccc1Cl | 8 | 20* | 32% | . | -3% | 6%
O=C(Cn1cnc2ccccc21)c1ccc(Br)cc1 | 24 | 22* | ? | 18% | 3% | -1%
COCC(C)n1c(SCc2cc(C(=O)OC)c(C)o2)nc2ccccc2c1=O (stereo not drawn) | -4 | 6 | 48% | ? | -67% | -8%
N#Cc1ccc(OCC(=O)Nc2ccc(S(=O)(=O)N3CCOCC3)cc2)cc1 | . | . | . | . | . | 2%
CC(=O)Cn1ncc(N2CCCCC2)c(Cl)c1=O | 47 | 21* | 40% | 45% | 3% | 15%

Bioassay records (PubChem)
